{
  "source": "the supplement of paper PMC8975748",
  "note": "Where a name gives a salt, the structure may show the parent alone.",
  "data": [
    {"system": "Saccharomyces cerevisiae BY4741 SeMeCo community", "assay": "z-score of subpopulation abundance vs DMSO median, subpopulation auxotrophic for U; higher = larger share of this subpopulation than in DMSO controls", "conditions": "10 µM; 24 h; SM minimal medium; subpopulation (auxotrophy): U", "method": "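Fluorescent four-plasmid SeMeCo (self-establishing metabolically cooperating S. cerevisiae BY4741 community; plasmids pH-mRuby2, pL-mWasabi, pU-eCFP, pM-TagRFP657) was grown 24 h in minimal SM medium with each Selleck FDA-approved drug at 10 µM in 384-well plates. Cells were fixed and imaged by high-content confocal microscopy. For each auxotrophic subpopulation (and the prototroph), a z-score gives the deviation from the DMSO vehicle-control population median.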", "values": [
      {"smiles": "O=C(O)Cc1ccccc1Nc1c(Cl)cccc1Cl", "note": "[Diclofenac acid]", "z-score of subpopulation abundance": -0.61},
      {"smiles": "CCC(C)C1OC2(CCC1C)CC1CC(CC=C(C)C(OC3CC(OC)C(OC4CC(OC)C(O)C(C)O4)C(C)O3)C(C)C=CC=C3COC4C(O)C(C)=CC(C(=O)O1)C34O)O2", "note": "(stereo not given) [Ivermectin]", "z-score of subpopulation abundance": 0.12},
      {"smiles": "CCOc1cc(N)c([N+](=O)[O-])cc1C(=O)NC1CCN(CC2CC=CCC2)CC1", "note": "(stereo not given) [Cinitapride Hydrogen Tartrate]", "z-score of subpopulation abundance": 1.07},
      {"smiles": "CN(Cc1cnc2nc(N)nc(N)c2n1)c1ccc(C(=O)N[C@@H](CCC(=O)O)C(=O)O)cc1", "note": "[Methotrexate]", "z-score of subpopulation abundance": -2.91},
      {"smiles": "COc1cc(N)c(Cl)cc1C(=O)NC1CCN(CCCOc2ccc(F)cc2)CC1OC", "note": "(stereo not given) [Cisapride hydrate]", "z-score of subpopulation abundance": 0.95},
      {"smiles": "COc1cc([C@@H]2c3cc4c(cc3[C@@H](O[C@@H]3O[C@@H]5CO[C@@H](C)O[C@H]5[C@H](O)[C@H]3O)[C@H]3COC(=O)[C@H]23)OCO4)cc(OC)c1O", "note": "[Etoposide]", "z-score of subpopulation abundance": 0.39},
      {"smiles": "CNCC[C@H](Oc1cccc2ccccc12)c1cccs1", "note": "[Duloxetine HCl]", "z-score of subpopulation abundance": -0.11},
      {"smiles": "Nc1nnc(-c2cccc(Cl)c2Cl)c(N)n1", "note": "[Lamotrigine]", "z-score of subpopulation abundance": -0.91},
      {"smiles": "CCCOc1ccc(C(=O)OCCN(CC)CC)cc1N", "note": "[Proparacaine HCl]", "z-score of subpopulation abundance": 0.18},
      {"smiles": "CCOC(=O)C1=C(COCCN)NC(C)=C(C(=O)OC)C1c1ccccc1Cl", "note": "(stereo not given) [Amlodipine Besylate]", "z-score of subpopulation abundance": -6.89},
      {"smiles": "COc1ccc2c3c1O[C@H]1C[C@@H](O)C=C[C@@]31CCN(C)C2", "note": "[Galanthamine HBr]", "z-score of subpopulation abundance": 0.01},
      {"smiles": "O=C(O)CCc1nc(-c2ccccc2)c(-c2ccccc2)o1", "note": "[Oxaprozin]", "z-score of subpopulation abundance": -1.97},
      {"smiles": "O=C(N[C@H](CO)[C@H](O)c1ccc([N+](=O)[O-])cc1)C(Cl)Cl", "note": "[Chloramphenicol]", "z-score of subpopulation abundance": -0.21},
      {"smiles": "c1ccc(-c2ccc(C(c3ccccc3)n3ccnc3)cc2)cc1", "note": "(stereo not given) [Bifonazole]", "z-score of subpopulation abundance": -0.36},
      {"smiles": "CC[C@@]1(O)C(=O)OCc2c1cc1n(c2=O)Cc2cc3cc(O)ccc3nc2-1", "note": "[(S)-10-Hydroxycamptothecin]", "z-score of subpopulation abundance": -1.66},
      {"smiles": "NC(=O)Cc1cccc(C(=O)c2ccccc2)c1N", "note": "[Nepafenac]", "z-score of subpopulation abundance": -1.24},
      {"smiles": "Cc1nc2n(c(=O)c1CCN1CCC(c3noc4cc(F)ccc34)CC1)CCCC2O", "note": "(stereo not given) [Paliperidone]", "z-score of subpopulation abundance": 0.75},
      {"smiles": "C[C@@H](O)[C@H]1C(=O)N2C(C(=O)O)=C(S[C@@H]3CN[C@H](C(=O)N(C)C)C3)[C@H](C)[C@H]12", "note": "[Meropenem Trihydrate]", "z-score of subpopulation abundance": -0.82},
      {"smiles": "CC(C)COCC(CN(Cc1ccccc1)c1ccccc1)N1CCCC1", "note": "(stereo not given) [Bepridil hydrochloride]", "z-score of subpopulation abundance": -0.09},
      {"smiles": "CN(C)CCC=C1c2ccccc2C=Cc2ccccc21", "note": "[Cyclobenzaprine HCl]", "z-score of subpopulation abundance": 1.16},
      {"smiles": "CC(=O)N1CCN(c2ccc(OCC3COC(Cn4ccnc4)(c4ccc(Cl)cc4Cl)O3)cc2)CC1", "note": "(stereo not given) [Ketoconazole]", "z-score of subpopulation abundance": -0.47},
      {"smiles": "CN(C)CCN1C(=O)c2cccc3cc(N)cc(c23)C1=O", "note": "[Amonafide]", "z-score of subpopulation abundance": -1.14},
      {"smiles": "Nc1nc(N)nc(-c2cc(Cl)ccc2Cl)n1", "note": "[Irsogladine]", "z-score of subpopulation abundance": -1.06},
      {"smiles": "CC1(C)CC[C@]2(C(=O)O)CC[C@]3(C)C(=CC[C@@H]4[C@@]5(C)CC[C@H](O)C(C)(C)[C@@H]5CC[C@]43C)[C@@H]2C1", "note": "[Oleanolic Acid]", "z-score of subpopulation abundance": -0.6},
      {"smiles": "Cc1onc(-c2ccccc2Cl)c1C(=O)N[C@@H]1C(=O)N2[C@@H]1SC(C)(C)[C@@H]2C(=O)O", "note": "[Cloxacillin Sodium]", "z-score of subpopulation abundance": 0.9},
      {"smiles": "Cc1c(S(=O)(=O)O)oc2c1C(=O)C(=O)c1c-2ccc2c1CCCC2(C)C", "note": "[Tanshinone IIA sulfonate (sodium)]", "z-score of subpopulation abundance": -1.39},
      {"smiles": "CCOC(=O)c1c(CSc2ccccc2)n(C)c2cc(Br)c(O)c(CN(C)C)c12", "note": "[Arbidol HCl]", "z-score of subpopulation abundance": 1.69},
      {"smiles": "Cc1c(-c2ccc(O)cc2)n(Cc2ccc(OCCN3CCCCCC3)cc2)c2ccc(O)cc12", "note": "[Bazedoxifene HCl]", "z-score of subpopulation abundance": -0.23},
      {"smiles": "CCNC(=O)[C@@H]1CCCN1C(=O)[C@H](CCCNC(=N)N)NC(=O)[C@H](CC(C)C)NC(=O)[C@@H](CC(C)C)NC(=O)[C@H](Cc1ccc(O)cc1)NC(=O)[C@H](CO)NC(=O)[C@H](Cc1c[nH]c2ccccc12)NC(=O)[C@H](Cc1c[nH]cn1)NC(=O)[C@@H]1CCC(=O)N1", "note": "[Leuprolide Acetate]", "z-score of subpopulation abundance": 0.31},
      {"smiles": "CN[C@H](CC(C)C)C(=O)N[C@H]1C(=O)N[C@@H](CC(N)=O)C(=O)N[C@H]2C(=O)N[C@H]3C(=O)N[C@H](C(=O)N[C@H](C(=O)O)c4cc(O)cc(O)c4-c4cc3ccc4O)[C@H](O)c3ccc(c(Cl)c3)Oc3cc2cc(c3O[C@@H]2O[C@H](CO)[C@@H](O)[C@H](O)[C@H]2O[C@H]2C[C@](C)(N)[C@H](O)[C@H](C)O2)Oc2ccc(cc2Cl)[C@H]1O", "note": "[Vancomycin]", "z-score of subpopulation abundance": -0.09},
      {"smiles": "CN1C2CCCC1CC(NC(=O)c1nn(C)c3ccccc13)C2", "note": "(stereo not given) [Granisetron]", "z-score of subpopulation abundance": 0.07},
      {"smiles": "O=C1CN(/N=C/c2ccc(-c3ccc([N+](=O)[O-])cc3)o2)C(=O)N1", "note": "[Dantrolene sodium]", "z-score of subpopulation abundance": -3.65},
      {"smiles": "CCC[C@@H]1C[C@@H](C(=O)N[C@@H]([C@H]2O[C@H](SC)[C@H](O)[C@@H](O)[C@H]2O)[C@@H](C)O)N(C)C1", "note": "[Lincomycin Hydrochloride Monohydrate]", "z-score of subpopulation abundance": 0.86},
      {"smiles": "COC1C(O)CC(=O)OC(C)CC=CC=CC(OC2CCC(N(C)C)C(C)O2)C(C)CC(CC=O)C1OC1OC(C)C(OC2CC(C)(O)C(O)C(C)O2)C(N(C)C)C1O", "note": "(stereo not given) [Spiramycin]", "z-score of subpopulation abundance": 0.01},
      {"smiles": "C#C[C@]1(O)CC[C@H]2[C@@H]3CCC4=CCCC[C@@H]4[C@H]3C(=C)C[C@@]21CC", "note": "[Desogestrel]", "z-score of subpopulation abundance": -0.38},
      {"smiles": "CCCCCCCCOc1ccccc1C(=O)Nc1ccc(C(=O)OCC[N+](C)(CC)CC)cc1", "note": "[Otilonium Bromide]", "z-score of subpopulation abundance": 0.58},
      {"smiles": "CCOc1cc(N)c(Cl)cc1C(=O)NCC1CN(Cc2ccc(F)cc2)CCO1", "note": "(stereo not given) [Mosapride Citrate]", "z-score of subpopulation abundance": 0.31},
      {"smiles": "CCCCOc1ccc(CC(=O)NO)cc1", "note": "[Bufexamac]", "z-score of subpopulation abundance": 0.85},
      {"smiles": "COCCCOc1ccnc(C[S+]([O-])c2nc3ccccc3[nH]2)c1C", "note": "(stereo not given) [Rebeprazole sodium]", "z-score of subpopulation abundance": 0.15},
      {"smiles": "COC(=O)Nc1nc2cc(Sc3ccccc3)ccc2[nH]1", "note": "[Fenbendazole]", "z-score of subpopulation abundance": -0.17}
    ]}
  ]
}
